# Reference: PubChem BioAssay AID463173 (ICCB-Longwood Screening Facility, Harvard Medical School, 2010)
# Hit rate of the full screen: of about 52,000 compounds, about 1,700 (3.3%) were called active. This excerpt belongs to a sample that is enriched for actives. Values without a mark were called inactive. Rule as the data show it: active = survival mostly below about 52% (no sharp cut-off); inactive = mostly above about 56%.
# Test system: Wild type
# Experiment: growth inhibition of S. aureus wild type versus tarO mutant, primary screen, teichoic acid synthesis inhibitors, RN4220, OD600 (AID 463173)
# Conditions: S. aureus RN4220 wild type/DeltatarO growth, OD600, 18 h, hits give low values, screened at 18.75 µg/mL (by protocol)
row,Compound,survival
1,O=C(CSc1nnc(Cn2nnc3ccccc32)o1)N(Cc1ccc(Cl)cc1)c1ccccc1,141%
2,O=C(Nc1ccc(N2CCN(CCOc3ccc(Cl)cc3)CC2)c(C(=O)O)c1)c1ccc(F)cc1,-3% (active)
3,COc1cc2c(cc1OC)n(CC(=O)c1cc(C)ccc1C)c(=O)n1nc(CCn3nc(C)cc3C)nc21,71%
4,CCCCN(CCCC)C(=O)c1cc2c(=O)n3cccc(C)c3nc2s1,-2% (active)
5,Cc1c(CCNS(=O)(=O)c2ccccc2)sc2nc(-c3ccc(Cl)cc3)nn12,1% (active)
6,Cc1cccc(CNC(=O)c2ccc(N3Cc4ccccc4Oc4ncccc43)s2)c1,69%
7,Fc1ccc(-n2nc(-c3ccccc3)c3cnc4ccccc4c32)cc1Cl,138%
8,Clc1ccc(CCNC(c2ccc(Cl)cc2)c2nnc(-c3ccccc3)o2)cc1 (configuration not stated),86%
9,CCc1nn2c(=O)cc(COC(=O)c3cccs3)nc2s1,89%
10,Cc1ccc(NC(=O)NCCOCCn2c(=O)oc3ccccc32)c(C)c1,88%
11,CCOc1ccc(CNC(=O)c2cc3c(s2)-c2ccccc2OC3)cc1,91%
12,COc1ccc(-c2nc3sc(CCNC(=O)C(=O)Nc4ccc(C)c(C)c4)c(C)n3n2)cc1,117%
13,CCOc1cc(CNc2ccc(O)cc2)cc(Cl)c1OCc1ccccc1,-5% (active)
14,COC(=O)c1cc2oc3ccccc3c2n1Cc1ccc(Cl)cc1,21%
15,CCOc1ccc(CCNC(c2cccc(Cl)c2)c2nnc(-c3ccccc3)o2)cc1OCC (configuration not stated),89%
16,COc1ccc(CCC(=O)NCc2ccc3c(c2)CCN3C(=O)c2ccc(Cl)cc2)cc1,80%
17,O=C(c1ccco1)n1nc(-c2ccccc2)nc1NCc1ccc(Cl)cc1,85%
18,Cc1cccc(NC(=O)C2CCN(c3nnc(-n4c(C)ccc4C)s3)CC2)c1C,132%
19,Cc1cc2nc3c(=O)n(C)c(=O)n(C)c3nc2cc1N=CN(C)C,77%
20,Cc1nn(CC(=O)NCc2cccc(F)c2)c(=O)c2c(C)n(-c3ccc(Cl)cc3)nc12,75%
21,Cc1ccc(C2=CC(c3ccc(Cl)cc3)n3nc(-c4ccc(C)cc4)nc3N2)cc1 (configuration not stated),1% (active)
22,CCn1c2ccccc2c2cc(CN3CCN(Cc4cc(OC)c(O)c(OC)c4)CC3)ccc21,54%

row,Compound,survival
1,COc1ccc(CCNC(=O)c2ccc3c(c2)ncn3-c2ccc(C(C)C)cc2)cc1OC,80%
2,O=C(NCc1ccc(F)cc1)c1cc2c(s1)-c1ccccc1SC2,50%
3,Cc1cc(C)n(CCc2nc3c4ccccc4nc(N4CCN(c5cccc(C)c5C)CC4)n3n2)n1,74%
4,CN(C(=O)c1c2c(nc3ccccc13)C(=O)N(C1CCCCC1)C2)c1ccc(F)cc1,-3% (active)
5,Cc1cn2c(=O)c(S(=O)(=O)NCCc3ccc(Cl)cc3)c(C)nc2s1,88%
6,Cc1cc(C)n2nc(CNS(=O)(=O)c3ccc(F)cc3)nc2n1,88%
7,CCOC(=O)Cn1c(=O)n(CC2CCCO2)c2nc(-c3cccc(C)c3)nc(C(N)=O)c21 (configuration not stated),55%
8,O=c1cccc2n1CC1CC(C2)N(c2nc(N3CCCCC3)nc(N3CCCCC3)n2)C1 (configuration not stated),104%
9,CCC(=O)n1nc(-c2ccc(OC)cc2)nc1SC,100%
10,COCCN(Cc1ccc(C)c(Br)c1)S(=O)(=O)c1ccc2[nH]c(=O)ccc2c1,-3% (active)
11,c1ccc(-c2nc(N3CCCCC3)c3ccccc3n2)cc1,130%
12,CC(C)(C)C1CCc2c(sc(NC(=O)CCC(=O)O)c2C(=O)Nc2ccccc2C(F)(F)F)C1 (configuration not stated),1% (active)
13,Cc1ccc2c(=O)cc(C(=O)Nc3nc4ccc(Cl)cc4s3)oc2c1,65%
14,Cc1cccc(N2CCN(C(c3ccc(F)cc3)c3nnc(-c4ccccc4)o3)CC2)c1C (configuration not stated),28%
15,Cc1ccc(CNC(=O)C(C)n2nc(C)c3sc4ccccc4c3c2=O)cc1 (configuration not stated),105%
16,CC1CCc2c(sc3nnn(Cc4ccccc4)c(=O)c23)C1 (configuration not stated),0% (active)
17,COc1ccc(-n2ncc3c(NC4CCCC4)ncnc32)cc1,129%
18,Cc1ccc2c(c1)c(=O)c(C(=O)c1ccncc1)cn2CC(=O)Nc1c(C)cccc1C,72%
19,Cc1cccc(Cc2c(C)nc3nc(SCc4ccccc4F)nn3c2C)c1,91%
20,O=C(Cn1c(=O)oc2cc(S(=O)(=O)N3CCCC3)ccc21)NCc1ccc(Cl)cc1,138%
21,CCOc1cc(S(=O)(=O)NC2CC2)c(OCC)cc1-n1cnnn1,102%
22,Cc1ccc(S(=O)(=O)NCC(c2ccc(N(C)C)cc2)N2CCOCC2)cc1 (configuration not stated),65%

row,Compound,survival
1,COc1ccc(CNc2nc(-c3ccccc3)nn2S(=O)(=O)c2ccccc2)cc1,4% (active)
2,CCOC(=O)C1CCN(c2ncnc3c2nnn3C)CC1,10% (active)
3,CCc1ccccc1NC(=O)Cn1cc(S(=O)(=O)N2CCCC2)c(S(=O)(=O)N2CCCC2)c1,68%
4,O=C(NCCc1ccc(Cl)cc1)c1cc2c(s1)-c1ccccc1OC2,105%
5,Cc1cc(OCCn2c(C3CC(=O)N(Cc4ccc(F)cc4)C3)nc3ccccc32)ccc1Cl (configuration not stated),-15% (active)
6,O=C(CCSCc1cccc(Cl)c1)NCc1ccc(F)cc1Cl,66%
7,CCOc1ccc(C(=O)N2CCC(c3ccncc3)CC2)cc1,78%
8,COc1ccc(C2c3c(n(C)c4ccccc34)C(=O)N2CC(=O)Nc2ccccc2Cl)cc1 (configuration not stated),135%
9,Cc1cc(OCCn2c(CCNC(=O)C3CCCCC3)nc3ccccc32)ccc1Cl,67%
10,COc1ccc(NC(=O)Cn2c(=O)n(-c3cccc(C)c3)c(=O)c3c2c2cc(C)ccc2n3C)cc1Cl,86%
11,CCc1cccc(C)c1NC(=O)CN1CCN(Cc2ccccc2Cl)S1(=O)=O,134%
12,COc1ccc(OCCn2c(C3CC(=O)N(c4ccc(F)cc4)C3)nc3ccccc32)cc1 (configuration not stated),84%
13,CCOc1ccc2c(c1)[C@@H]1C=CC[C@@H]1[C@H](c1ccccc1Cl)N2,0% (active)
14,CC(C)Oc1ccc(CNC(=O)c2ccc3c(c2)N(C)C(=O)C2CCCCN32)cc1 (configuration not stated),10% (active)
15,CCOc1ccccc1C(=O)Nc1cc(-c2nc3cccnc3s2)ccc1C,67%
16,Cc1ccc2cccc(NC(=O)c3cccc4c(Br)cccc34)c2n1,134%
17,O=C(Nc1ccc2oc(-c3cccnc3)nc2c1)c1ccc(-c2cccc(OC(F)(F)F)c2)o1,80%
18,CCOc1ccc(Nc2c(S(=O)(=O)c3ccc(Cl)cc3)cnc3ccc(OC)cc23)cc1,88%
19,COc1cccc(CNC(=O)c2cc3c(s2)-c2ccccc2OC3)c1,65%
20,CNC(=S)N(Cc1cccnc1)Cc1cc2cc(OC)ccc2[nH]c1=O,112%
21,COc1ccc(CC(=O)Nc2c(C(=O)N3CCN(c4ccccc4)CC3)oc3ccccc23)cc1OC,76%
22,CCCNC(=O)Cn1ncc2c3ccccc3n(CCC)c2c1=O,133%

row,Compound,survival
1,CSc1ncc(C(=O)N2CCN(c3cccc(C(F)(F)F)c3)CC2)c(C)n1,73%
2,Cc1c(C(=O)N2CCC(C)CC2)c(S(=O)(=O)NCc2ccc(Br)cc2)c(C)n1C,80%
3,CCC(=O)N1CCc2cc(S(=O)(=O)NC(C(=O)NCc3ccccc3Cl)C(C)C)ccc21 (configuration not stated),84%
4,Cc1cc(C)n(-c2nc3ccccc3nc2N2CCN(c3cccc(C)c3C)CC2)n1,-1% (active)
5,COc1cc(O)ccc1-c1nc2cc(C)ccn2c1Nc1ccccc1C,73%
6,Cc1c(C(=O)Nc2cccc(-c3nc4ccccc4s3)c2)oc2ccccc12,98%
7,CCCN1C(=O)c2[nH]nc(-c3ccccc3O)c2C1c1ccc(OCc2ccccc2)c(OC)c1 (configuration not stated),64%
8,COc1ccc2c(c1)N(C)/C(=C1/SC(=S)N(C)C1=O)S2,122%
9,Cc1ccc(N(C)C(=O)C2CCCN(c3ncnc4c3nc3n4CCCCC3)C2)cc1C (configuration not stated),127%
10,Cc1cccc(NC(=O)CSc2nc3c([nH]c4ccccc43)c(=O)n2-c2ccc(F)cc2)c1C,22%
11,COc1cn(CC(=O)Nc2ccc(F)cc2)c(CN2CCCCC2)cc1=O,72%
12,CNS(=O)(=O)c1cn(CC(=O)N2CCN(c3ccc(Cl)cc3)CC2)cc1S(=O)(=O)NC,124%
13,Cc1ccc(C)c(N2CCN(CCCNC(=O)c3ccc4nc(N5CCCCC5)sc4c3)CC2)c1,76%
14,CCOc1ccccc1NC(=O)CN1C(=O)C(=O)c2ccccc21,115%
15,CN1CC2(C)CN(C(=O)c3ccccc3Cl)CC(C)(C1)C2,112%
16,O=C(CSc1nc2c([nH]c3ccccc32)c(=O)n1-c1ccccc1)N1CCCCCC1,78%
17,COc1ccccc1NC(=O)c1oc2ccccc2c1NC(=O)c1c(F)cccc1F,60%
18,CCc1ccc(S(=O)(=O)NCCc2csc3nc(-c4ccccc4)nn23)s1,129%
19,N#Cc1c(Nc2cccc(F)c2)sc(C(=O)c2ccc(Cl)cc2)c1N,101%
20,Cc1ccc(NC(=O)Cn2c(=O)n(CCCCC(=O)NCc3ccccc3Cl)c(=O)c3ccccc32)cc1C,74%
21,Cc1cccc(N2CCN(C(c3ccccc3)c3nnc(-c4ccccc4Cl)o3)CC2)c1C (configuration not stated),52%
